These results are taken from PubChem BioAssay (Tox21).

Inconclusive results are not listed. A number with no mark means an inactive call. The source made the active and inactive calls. The call rests on the fitted dose curve; in most records, active means well fitted curve in the direction sought with a large enough effect in the repeat runs; inconclusive means weak or mixed curves; inactive means no such curve, though single readings can be large; an effect the other way counts as inactive or inconclusive.

For assay [1], the target named is Nuclear receptor subfamily 1 group I member 2 (Homo sapiens) (UniProt O75469). Kind of assay: Human pregnane X receptor (PXR) small molecule agonists, qHTS assay (AID 1346982). Further: nearly all actives have a fitted effect of over 35% in size. Put shortly:
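Agonist mode qHTS: PXR-Luc HepG2 cells plated 5 hr before DMSO-dissolved compounds were pinned in, cultured 24 hr at 37 C, 5% CO2; ONE-Glo luminescence readout.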

Assay [2] addresses Cytochrome P450 2D6 (Homo sapiens) (UniProt P10635). Kind of assay: Cytochrome P450 Family 2 Subfamily D Member 6 (CYP2D6) small molecule antagonists: luciferase reporter qHTS assay (AID 1671196). Further: nearly all actives have a fitted effect of over 50% in size. Further: potency means the concentration at half of the fitted maximal effect. On activity change, negative = inhibition: series mostly up to about 120 µM. In a few lines: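 P450-Glo format: CYP2D6 converts a proluciferin substrate to luciferin in an NADPH-driven reaction lasting 1 h at room temperature. Light output, proportional to CYP2D6 activity, reflects interference by test chemicals.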
Background: A reporter such as luciferase makes a cellular process visible.

Assay [3] deals with Cytochrome P450 2C19 (Homo sapiens) (UniProt P33261). Kind of assay: Cytochrome P450 Family 2 Subfamily C Member 19 (CYP2C19) small molecule antagonists: luciferase reporter qHTS assay (AID 1671197). Further: nearly all actives have a fitted effect of over 65% in size. Further: potency means the concentration at half of the fitted maximal effect. On activity change, negative = inhibition: series mostly up to about 120 µM. Put shortly: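 First, compounds are pinned into enzyme-substrate mix and held 10 min at room temperature. Second, NADPH regeneration solution is added and plates incubate 1 h at 37C. Third, detection reagent is added and luminescence read after 20 min.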
Cytochrome P450 2C19 (Homo sapiens), sequence (P33261 whole entry, looked up): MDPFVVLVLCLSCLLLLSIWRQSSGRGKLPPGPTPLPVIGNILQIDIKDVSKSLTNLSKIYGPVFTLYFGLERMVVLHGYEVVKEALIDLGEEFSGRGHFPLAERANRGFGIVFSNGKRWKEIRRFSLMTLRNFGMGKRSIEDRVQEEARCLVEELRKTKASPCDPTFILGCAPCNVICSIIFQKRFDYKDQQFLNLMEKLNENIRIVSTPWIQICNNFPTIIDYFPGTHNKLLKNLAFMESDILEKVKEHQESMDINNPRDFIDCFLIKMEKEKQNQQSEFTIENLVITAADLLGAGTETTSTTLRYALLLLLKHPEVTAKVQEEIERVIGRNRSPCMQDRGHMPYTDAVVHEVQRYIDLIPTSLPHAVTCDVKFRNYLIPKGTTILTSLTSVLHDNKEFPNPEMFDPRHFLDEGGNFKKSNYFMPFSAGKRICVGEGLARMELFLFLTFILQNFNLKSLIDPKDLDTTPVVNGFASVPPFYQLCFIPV

Assay [4] has as its target Cytochrome P450 1A2 (Homo sapiens) (UniProt P05177). Kind of assay: Cytochrome P450 Family 1 Subfamily A Member 2 (CYP1A2) small molecule antagonists: luciferase reporter qHTS assay (AID 1671199). Further: nearly all actives have a fitted effect of over 50% in size. Further: potency means the concentration at half of the fitted maximal effect. On activity change, negative = inhibition: series mostly up to about 120 µM. In a few lines:
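Inhibition of CYP1A2 conversion of proluciferin to luciferin, detected by luminescence. Reaction run 1 h at room temperature with NADPH regeneration after brief compound preincubation.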

Assay [5] has as its target Voltage-gated inwardly rectifying potassium channel KCNH2 (Homo sapiens) (UniProt Q12809). Description: Human Ether-a-go-go-Related Gene (hERG) channel small molecule antagonists: fluorescence cell-based qHTS assay (AID 1671200).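 Further: hERG-expressing U2OS cells given a thallium stimulus after FluxOR II dye loading; series mostly up to about 77 µM; nearly all actives have a fitted effect of over 50% in size.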 Put shortly: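 hERG-U2OS cells plated overnight at 37 C, loaded with FluxOR II dye 1 h at RT in dark; after 10 min, thallium stimulus added. Fluorescence (480/540 nm) read kinetically for 2 min at 1 s intervals.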
A general note: hERG is a cardiac potassium channel; its block is linked to QT prolongation.

Assay [6] addresses Cytochrome P450 3A4 (Homo sapiens) (UniProt P08684). Description: Cytochrome P450 Family 3 Subfamily A Member 4 (CYP3A4) small molecule antagonists: luciferase reporter qHTS assay (AID 1671201). Further: nearly all actives have a fitted effect of over 50% in size. Further: potency means the concentration at half of the fitted maximal effect. On activity change, negative = inhibition: series mostly up to about 120 µM. Put shortly:
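P450-Glo CYP3A4 luminescent assay: compounds preincubated 10 min at room temperature with enzyme and proluciferin substrate, NADPH regeneration added, 1 h room-temperature reaction, stopped with luciferin detection reagent; luminescence read after 20 min. Ketoconazole positive control.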

Assay [7] addresses Cytochrome P450 2C9 (Homo sapiens) (UniProt P11712). Kind of assay: Cytochrome P450 Family 2 Subfamily C Member 9 (CYP2C9) small molecule antagonists: luciferase reporter qHTS assay (AID 1671198). Further: nearly all actives have a fitted effect of over 50% in size. Further: potency means the concentration at half of the fitted maximal effect. On activity change, negative = inhibition: series mostly up to about 120 µM. Put shortly: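 CYP2C9 activity was measured with a P450-Glo proluciferin substrate. Enzyme–substrate mix was held with compound for 10 min at room temperature, then NADPH regeneration solution was added for 1 h at 37C. Luciferin product was read as luminescence.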
On the % scale 0 is the no-effect control and ±100 the full control effect.

Cytochrome P450 2D6 (Homo sapiens), sequence (P10635 whole entry, looked up): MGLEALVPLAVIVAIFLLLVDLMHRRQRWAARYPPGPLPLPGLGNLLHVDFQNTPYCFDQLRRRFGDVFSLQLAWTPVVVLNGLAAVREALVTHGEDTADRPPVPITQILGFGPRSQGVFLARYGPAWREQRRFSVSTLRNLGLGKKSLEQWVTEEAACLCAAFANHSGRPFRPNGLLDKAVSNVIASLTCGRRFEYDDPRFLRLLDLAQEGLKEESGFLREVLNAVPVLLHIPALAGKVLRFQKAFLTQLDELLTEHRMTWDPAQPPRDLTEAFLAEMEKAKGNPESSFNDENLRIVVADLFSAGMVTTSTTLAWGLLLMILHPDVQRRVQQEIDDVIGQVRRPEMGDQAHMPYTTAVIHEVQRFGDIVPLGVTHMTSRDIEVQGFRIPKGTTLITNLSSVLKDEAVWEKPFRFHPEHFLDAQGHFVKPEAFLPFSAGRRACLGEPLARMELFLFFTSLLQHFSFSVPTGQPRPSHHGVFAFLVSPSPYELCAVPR
Cytochrome P450 2C9 (Homo sapiens), sequence (P11712 whole entry, looked up): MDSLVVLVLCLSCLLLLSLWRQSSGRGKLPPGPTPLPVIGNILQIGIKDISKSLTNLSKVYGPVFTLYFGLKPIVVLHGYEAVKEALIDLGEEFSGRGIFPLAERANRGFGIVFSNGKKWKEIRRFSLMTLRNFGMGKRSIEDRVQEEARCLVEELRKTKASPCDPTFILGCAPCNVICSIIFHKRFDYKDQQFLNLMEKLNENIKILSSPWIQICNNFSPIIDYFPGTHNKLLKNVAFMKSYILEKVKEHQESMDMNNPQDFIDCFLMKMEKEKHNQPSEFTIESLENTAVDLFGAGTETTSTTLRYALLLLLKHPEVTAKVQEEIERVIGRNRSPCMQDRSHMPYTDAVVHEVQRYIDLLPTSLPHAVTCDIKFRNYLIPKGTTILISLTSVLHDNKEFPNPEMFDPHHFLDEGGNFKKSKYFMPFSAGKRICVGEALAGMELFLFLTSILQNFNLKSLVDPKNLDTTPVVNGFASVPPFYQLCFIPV
Cytochrome P450 1A2 (Homo sapiens), sequence (P05177 whole entry, looked up): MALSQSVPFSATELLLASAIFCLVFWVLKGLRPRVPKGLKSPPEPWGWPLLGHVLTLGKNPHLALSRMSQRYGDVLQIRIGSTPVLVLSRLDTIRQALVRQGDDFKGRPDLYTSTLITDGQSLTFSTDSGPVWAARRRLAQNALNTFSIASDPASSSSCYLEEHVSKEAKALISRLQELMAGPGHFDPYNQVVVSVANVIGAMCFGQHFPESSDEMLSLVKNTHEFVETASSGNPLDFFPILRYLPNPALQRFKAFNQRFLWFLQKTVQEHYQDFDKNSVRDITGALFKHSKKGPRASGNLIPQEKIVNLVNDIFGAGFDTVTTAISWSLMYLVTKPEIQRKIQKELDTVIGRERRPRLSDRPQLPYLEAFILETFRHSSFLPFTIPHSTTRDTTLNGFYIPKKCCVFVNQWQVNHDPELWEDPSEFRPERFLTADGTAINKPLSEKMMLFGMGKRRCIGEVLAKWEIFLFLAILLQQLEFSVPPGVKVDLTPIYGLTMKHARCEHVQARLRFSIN
Cytochrome P450 3A4 (Homo sapiens), sequence (P08684 whole entry, looked up): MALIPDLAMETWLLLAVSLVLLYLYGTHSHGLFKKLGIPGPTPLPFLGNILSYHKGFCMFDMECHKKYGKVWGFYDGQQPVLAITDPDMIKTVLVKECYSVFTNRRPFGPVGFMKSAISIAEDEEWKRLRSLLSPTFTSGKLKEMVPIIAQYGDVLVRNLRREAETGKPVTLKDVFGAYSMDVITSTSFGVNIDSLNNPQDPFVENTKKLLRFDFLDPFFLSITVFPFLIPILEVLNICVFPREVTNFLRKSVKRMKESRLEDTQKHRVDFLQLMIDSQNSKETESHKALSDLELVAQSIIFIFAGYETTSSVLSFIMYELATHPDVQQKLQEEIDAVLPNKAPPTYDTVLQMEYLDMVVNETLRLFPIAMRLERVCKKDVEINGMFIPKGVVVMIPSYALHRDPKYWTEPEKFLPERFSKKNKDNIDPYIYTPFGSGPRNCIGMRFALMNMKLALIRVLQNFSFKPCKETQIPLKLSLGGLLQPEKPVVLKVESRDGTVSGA
Nuclear receptor subfamily 1 group I member 2 (Homo sapiens), sequence (O75469 whole entry, looked up): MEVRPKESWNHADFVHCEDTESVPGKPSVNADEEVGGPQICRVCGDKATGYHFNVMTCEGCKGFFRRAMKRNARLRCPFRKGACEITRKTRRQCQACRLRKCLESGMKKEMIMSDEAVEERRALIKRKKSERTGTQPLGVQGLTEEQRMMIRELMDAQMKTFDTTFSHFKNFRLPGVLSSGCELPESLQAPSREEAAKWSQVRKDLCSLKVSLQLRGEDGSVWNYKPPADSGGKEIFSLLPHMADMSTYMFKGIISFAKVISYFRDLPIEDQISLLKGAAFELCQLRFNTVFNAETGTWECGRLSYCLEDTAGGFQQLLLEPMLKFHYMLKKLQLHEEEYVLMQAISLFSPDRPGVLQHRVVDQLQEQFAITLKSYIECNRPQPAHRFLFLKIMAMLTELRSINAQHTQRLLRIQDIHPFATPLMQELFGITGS
Voltage-gated inwardly rectifying potassium channel KCNH2 (Homo sapiens), sequence (Q12809 whole entry, looked up): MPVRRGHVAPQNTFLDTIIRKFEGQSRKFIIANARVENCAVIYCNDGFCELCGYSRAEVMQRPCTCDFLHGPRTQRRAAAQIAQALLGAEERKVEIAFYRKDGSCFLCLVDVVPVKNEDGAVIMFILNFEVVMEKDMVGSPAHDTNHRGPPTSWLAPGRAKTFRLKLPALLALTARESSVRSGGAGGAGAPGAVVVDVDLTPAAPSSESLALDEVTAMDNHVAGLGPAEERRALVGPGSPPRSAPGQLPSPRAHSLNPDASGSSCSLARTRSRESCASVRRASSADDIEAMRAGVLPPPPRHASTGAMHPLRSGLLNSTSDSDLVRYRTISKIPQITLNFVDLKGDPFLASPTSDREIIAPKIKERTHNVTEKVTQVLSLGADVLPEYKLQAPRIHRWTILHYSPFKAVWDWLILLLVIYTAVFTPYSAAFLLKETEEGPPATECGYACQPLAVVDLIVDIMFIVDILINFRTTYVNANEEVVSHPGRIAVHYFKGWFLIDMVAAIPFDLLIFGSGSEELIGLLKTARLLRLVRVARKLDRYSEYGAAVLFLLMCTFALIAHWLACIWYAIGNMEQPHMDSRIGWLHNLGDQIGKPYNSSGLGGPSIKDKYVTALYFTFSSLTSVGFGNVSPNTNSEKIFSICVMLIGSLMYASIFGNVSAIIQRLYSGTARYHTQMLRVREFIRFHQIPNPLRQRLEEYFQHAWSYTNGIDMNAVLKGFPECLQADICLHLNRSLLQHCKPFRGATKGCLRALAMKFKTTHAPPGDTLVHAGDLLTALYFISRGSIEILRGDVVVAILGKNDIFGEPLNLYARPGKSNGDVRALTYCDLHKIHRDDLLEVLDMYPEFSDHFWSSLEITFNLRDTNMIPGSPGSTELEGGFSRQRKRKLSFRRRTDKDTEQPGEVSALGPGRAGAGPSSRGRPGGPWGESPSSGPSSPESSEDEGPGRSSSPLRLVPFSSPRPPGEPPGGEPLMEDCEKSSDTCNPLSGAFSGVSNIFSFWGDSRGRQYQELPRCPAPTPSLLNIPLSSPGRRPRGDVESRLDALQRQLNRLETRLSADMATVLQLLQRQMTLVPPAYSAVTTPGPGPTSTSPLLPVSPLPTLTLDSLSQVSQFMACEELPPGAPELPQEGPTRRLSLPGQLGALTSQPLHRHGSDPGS

For the compound `C/C=C(\C)C(=O)OCCc1ccccc1`, the Potency entry in assay [1], in assay [2], in assay [5] and in assay [6] was “inactive” in each case. Moreover, the Potency in assay [3] and in assay [4] was 39.9 µM (active) throughout.
Turning to `CN(C)CCCCl`, the Potency result in assay [1], in assay [2], in assay [3], in assay [7], in assay [5] and in assay [6] was “inactive” throughout.
For `Nc1nnnn1-c1ccccc1`, the Potency entry in assay [1], in assay [2], in assay [3], in assay [7], in assay [5] and in assay [6] was “inactive” each time.
On to `CC(=O)O[Si](C)(OC(C)=O)OC(C)=O`, for which the Potency result in assay [1], in assay [2], in assay [3], in assay [4] and in assay [5] was “inactive” each time. Besides, the Potency in assay [6] was 5.15 µM (active).
In the case of `COc1cc(OC)nc(O[C@H](C(=O)O)C(OC)(c2ccccc2)c2ccccc2)n1`, the Potency result in assay [1], in assay [2], in assay [3], in assay [4], in assay [5] and in assay [6] was “inactive” in each case.
As to `CCC(C)OC(C)CC` (stereo unspecified), the Potency entry in assay [1], in assay [2], in assay [3], in assay [7], in assay [5] and in assay [6] was “inactive” each time.
As to `COC(=O)/C=C\C(=O)O`, the Potency result in assay [1], in assay [2], in assay [3], in assay [4], in assay [5] and in assay [6] was “inactive” throughout.
For the compound `O=C(CCCCC(=O)Nc1c(I)cc(I)c(C(=O)O)c1I)Nc1c(I)cc(I)c(C(=O)O)c1I`, the Potency result in assay [1], in assay [2], in assay [3], in assay [4] and in assay [5] was “inactive” each time.
As for `CCCCCCCCCCOC(C)=O`, the Potency result in assay [1], in assay [2], in assay [3], in assay [4], in assay [5] and in assay [6] was “inactive” in each case.
On to `C=CCCCC`, for which the Potency result in assay [1], in assay [2], in assay [3], in assay [4], in assay [5] and in assay [6] was “inactive” each time.
As for `Cc1c(Cl)cccc1Cl`, the Potency entry in assay [1], in assay [2], in assay [3] and in assay [5] was “inactive” in each case.
With `OC[C@@H](O)C(O)[C@@H](O)CO` (stereo partly specified), the Potency result in assay [1], in assay [2], in assay [5] and in assay [6] was “inactive” each time. The Potency in assay [3] was 40.4 µM (active).
Consider `COC(=O)c1cc(Cl)cc(Cl)c1`, for which the Potency entry in assay [1], in assay [2], in assay [3], in assay [7], in assay [5] and in assay [6] was “inactive” throughout.
As for `OC1(c2ccc(Cl)cc2)CCNCC1`, the Potency entry in assay [1], in assay [5] and in assay [6] was “inactive” each time. In addition, the values for the Potency in assay [2] and in assay [3] were 5.49 µM (active) and 3.09 µM (active), respectively.
For `CCO`, the Potency entry in assay [1], in assay [2], in assay [3], in assay [7], in assay [5] and in assay [6] was “inactive” each time.
With `CC(Oc1cc(Cl)ccc1Cl)C(=O)O` (stereo unspecified), the Potency result in assay [1], in assay [2], in assay [3] and in assay [5] was “inactive” throughout.
On to `CC1(C)[C@H]2CC[C@](C)(C2)[C@H]1O`, for which the Potency entry in assay [1], in assay [2], in assay [3], in assay [5] and in assay [6] was “inactive” throughout.
In the case of `O=C(O)c1cc2ccccc2nc1C(=O)O`, the Potency result in assay [1], in assay [2], in assay [3], in assay [7], in assay [5] and in assay [6] was “inactive” each time.
Regarding `C=CC(=O)CCCCC`, the Potency result in assay [1], in assay [2], in assay [3], in assay [7], in assay [5] and in assay [6] was “inactive” each time.
For the compound `CC(C)NC(=O)c1ccc(C=O)cc1`, the Potency entry in assay [1], in assay [2], in assay [3], in assay [7], in assay [5] and in assay [6] was “inactive” in each case.
`Cc1cc(-c2ccccc2)nnc1NCCN1CCOCC1`: the Potency entry in assay [1], in assay [3], in assay [4] and in assay [5] was “inactive” in each case. Moreover, in assay [2], the Potency is 8.71 µM (active).
Regarding `CCCSSCCC`, the Potency result in assay [1], in assay [2], in assay [3], in assay [7], in assay [5] and in assay [6] was “inactive” in each case.
Take `C=CCCCCCCCCC(=O)OCCCC`: the Potency result in assay [1], in assay [2], in assay [5] and in assay [6] was “inactive” each time. Moreover, the Potency in assay [3] was 56.4 µM (active).
As to `C=C(C)[C@@H]1CC=C(C)CC1`, the Potency entry in assay [1], in assay [2], in assay [3], in assay [7], in assay [5] and in assay [6] was “inactive” throughout.
Take `Cc1ccc(C)c([N+](=O)[O-])c1`: the Potency entry in assay [1], in assay [2], in assay [3], in assay [4], in assay [5] and in assay [6] was “inactive” in each case.
With `O=C1CCC(=O)N1Cl`, the Potency result in assay [1], in assay [2], in assay [3], in assay [7], in assay [5] and in assay [6] was “inactive” in each case.
As for `CC1CC(=O)CC(C)(C)C1` (stereo unspecified), the Potency result in assay [1], in assay [2], in assay [3], in assay [7], in assay [5] and in assay [6] was “inactive” each time.
Take `O=C1CCCCO1`: the Potency result in assay [1], in assay [2], in assay [3] and in assay [5] was “inactive” each time.
In the case of `C[C@@H](O)C(=O)O`, the Potency entry in assay [1], in assay [2] and in assay [5] was “inactive” in each case.
As to `CCCC(=O)OC/C=C(\C)CCC=C(C)C`, the Potency entry in assay [1], in assay [2], in assay [3] and in assay [6] was “inactive” in each case.
Turning to `CCc1occc(=O)c1O`, the Potency result in assay [1], in assay [2], in assay [3], in assay [5] and in assay [6] was “inactive” each time.
With `CC1(C)CC(OC(=O)CCCCCCCCC(=O)OC2CC(C)(C)NC(C)(C)C2)CC(C)(C)N1`, the activation in assay [1] is 26.4% [at 19 µM]. For the same compound, the activity change, negative = inhibition in assay [2] is -17.8% [at 23.6 µM]; in assay [7], -10.9% [at 23.6 µM]; in assay [4], -5.32% [at 23.6 µM]; in assay [5], -0.993% [at 15.8 µM].
`COP(=O)(O)OP(=O)(O)OC`: the Potency entry in assay [1], in assay [3], in assay [7], in assay [4], in assay [5] and in assay [6] was “inactive” each time.
For the compound `CC(CO)(CO)CO`, the Potency result in assay [1], in assay [3], in assay [5] and in assay [6] was “inactive” in each case. Also, in assay [2], the Potency is 28.6 µM (active).
With `O=C1OCCO1`, the Potency entry in assay [1], in assay [2], in assay [7] and in assay [5] was “inactive” throughout. In assay [4], the Potency is 42.2 µM (active).
`CC1c2ccccc2CN1NC(=O)c1ccc(Cl)c(S(N)(=O)=O)c1` (stereo unspecified): the Potency entry in assay [1], in assay [2], in assay [4], in assay [5] and in assay [6] was “inactive” each time.
As to `Cc1c(C(=O)c2c[nH]n(C)c2=O)ccc(S(C)(=O)=O)c1C1=NOCC1`, the Potency entry in assay [1], in assay [2], in assay [5] and in assay [6] was “inactive” each time. Besides, the Potency is 12.9 µM (active) in assay [7] and 14.5 µM (active) in assay [4].
As for `O=Cc1ccccc1Cl`, the Potency entry in assay [1], in assay [3], in assay [7], in assay [4], in assay [5] and in assay [6] was “inactive” in each case.
Regarding `CC(=O)CC(=O)Nc1ccc(C)cc1C`, the Potency result in assay [1], in assay [2] and in assay [5] was “inactive” throughout. Besides, the Potency is 31.7 µM (active) in assay [7] and 15.9 µM (active) in assay [4].
As for `CC/C(C)=N\O[Si](C)(O/N=C(\C)CC)O/N=C(\C)CC`, the Potency result in assay [1] and in assay [5] was “inactive” in each case. For the same compound, the Potency in assay [2] was 32.1 µM (active); in assay [3], 22.8 µM (active); in assay [6], 12.8 µM (active).
Regarding `NCC1(Cc2noc(=O)[nH]2)CCCCC1`, the Potency result in assay [1], in assay [2], in assay [5] and in assay [6] was “inactive” each time.
Take `COC(=O)c1ccccc1C(=O)O`: the Potency result in assay [1], in assay [2], in assay [4], in assay [5] and in assay [6] was “inactive” in each case.
Turning to `c1ccc(-c2nn[nH]n2)cc1`, the Potency result in assay [1], in assay [2], in assay [3], in assay [5] and in assay [6] was “inactive” throughout.
Take `CCOCCOCC`: the Potency result in assay [1], in assay [2], in assay [3], in assay [5] and in assay [6] was “inactive” in each case.
For `CCN1CCCC1CN` (stereo unspecified), the Potency result in assay [1], in assay [2], in assay [7], in assay [4], in assay [5] and in assay [6] was “inactive” throughout.
As to `C=CCCCCCCCC`, the Potency entry in assay [1], in assay [2], in assay [3], in assay [5] and in assay [6] was “inactive” in each case.
`COC(C)(OC)OC`: the Potency result in assay [1], in assay [2], in assay [3], in assay [5] and in assay [6] was “inactive” throughout.
